Assay outcomes from PubChem BioAssay.
N-glyco inh: increase of ERlucT glycosylation luciferase signal, primary screen, N-linked glycosylation inhibitor project, D54 ERlucT cells, luminescence, set 2 | D54 ERlucT glycosylation luciferase reporter, 24 h; percent of 100 nM tunicamycin response | reporter increase, % at 12.5 µM | hit rate 0.23% among 360,000 | AID 588692, 2011;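 active = mean luciferase reporter signal, scaled so untreated is 0 and the glycosylation-blocking control 100, at or above a set limit in every replicate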;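 note: luciferase carries N-glycosylation sites so blocking glycosylation raises the light; 0% = median of neutral control wells and 100% = median of 100 nM tunicamycin wells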
RAD54 branch: inhibitors of human RAD54 branch migration, primary screen, biochemical, fluorescence, single point | DNA repair and recombination protein RAD54-like (Homo sapiens), Q92698 | RAD54 Holliday junction branch migration, FAM/BHQ fluorescence | inhibition, % at 10.4 µM | hit rate 0.14% among 360,000 | AID 602329, 2012;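 active = mean normalized replicate activity at least 40 and at least half of replicates scoring 40 or more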;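 note: 0% = median of neutral control wells and 100% = median of positive control wells; inhibitors cause a drop in the FAM fluorescence signal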
Target sequence (Q92698 whole entry, looked up): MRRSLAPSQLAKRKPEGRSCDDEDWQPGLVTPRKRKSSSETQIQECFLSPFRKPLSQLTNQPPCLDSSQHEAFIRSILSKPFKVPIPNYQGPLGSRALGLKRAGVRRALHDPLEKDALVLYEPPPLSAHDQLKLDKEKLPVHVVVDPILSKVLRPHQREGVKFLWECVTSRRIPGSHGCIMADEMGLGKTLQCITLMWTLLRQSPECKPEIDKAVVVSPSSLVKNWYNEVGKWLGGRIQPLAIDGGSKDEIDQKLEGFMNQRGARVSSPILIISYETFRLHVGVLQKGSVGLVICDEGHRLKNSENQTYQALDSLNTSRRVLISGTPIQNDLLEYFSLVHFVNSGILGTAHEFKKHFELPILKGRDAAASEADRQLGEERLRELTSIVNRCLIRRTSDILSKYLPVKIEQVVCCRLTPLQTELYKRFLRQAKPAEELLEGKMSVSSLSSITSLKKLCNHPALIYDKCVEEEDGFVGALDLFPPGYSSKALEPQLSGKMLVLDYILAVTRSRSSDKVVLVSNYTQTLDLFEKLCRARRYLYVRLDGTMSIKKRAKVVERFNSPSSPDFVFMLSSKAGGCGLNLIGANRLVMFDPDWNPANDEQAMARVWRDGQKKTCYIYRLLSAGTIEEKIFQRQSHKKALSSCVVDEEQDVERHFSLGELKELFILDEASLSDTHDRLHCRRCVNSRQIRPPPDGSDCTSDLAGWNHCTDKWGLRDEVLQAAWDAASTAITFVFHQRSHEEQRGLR
Vif imaging: HIV Vif self-association inhibitors, primary screen, imaging, HEK293T, single point; HEK293T cells, Vif self-association by quenched fluorescence, 24 h; inhibition, % at 7.49 µM; hit rate 0.35% among 340,000; in the data active = inhibition above about 50%, passing the limit was not always enough
Myeloid diff MLP: induction of myeloid progenitor differentiation, primary screen, cell-based, flow cytometry, MLPCN library | ER-HoxA9 myeloid progenitors, lysozyme-GFP differentiation | calls only at 10 µM | hit rate 1% among 360,000;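 active = normalized GFP-positive differentiation at or above the plate's own cutoff, the solvent-only control mean plus 3 SD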;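 note: cells exposed to compound for four days before flow analysis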
ABCB6 inh MLPCN: ABCB6 transporter inhibitors, primary screen, K562-ABCB6 cells, flow cytometry, MLPCN library; ATP-binding cassette sub-family B member 6 (Homo sapiens), Q9NP58; K562-ABCB6 porphyrin accumulation, 1 h; active compounds read low; fluorescence ratio to DMSO, % at 10 µM; hit rate 0.19% among 360,000; AID 602162, 2011;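 active = fluorescence ratio to DMSO below 75%, the collection mean minus 3 SD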;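 note: signal is porphyrin accumulated inside mitochondria; 100% equals median channel fluorescence of DMSO control wells; lower ratio means ABCB6 inhibition with less porphyrin fluorescence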
ABCB6 inh CP1: ABCB6 transporter inhibitors, confirmation, K562-ABCB6 cells, flow cytometry, cherry pick 1; shares compounds with ABCB6 inh MLPCN; K562-ABCB6 porphyrin accumulation, 1 h; active compounds read low; ratio response (% of DMSO), % at 10 µM; 700 tested, under 10 active; AID 602430, 2012;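 active = repeat-averaged ratio response below 75% of DMSO, the collection mean minus 3 SD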;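 note: median porphyrin fluorescence at 575 nm with 488 nm excitation from mitochondria; lower ratio means less porphyrin signal so ABCB6 inhibition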
* marks the source's active call; other numbers are inactive results; i = inactive; ? = inconclusive; . = not tested or not shown. This is a sample that favours compounds with a hit; in the whole collection about 1.6% have one here.

SMILES | N-glyco inh | RAD54 branch | Vif imaging | Myeloid diff MLP | ABCB6 inh MLPCN | ABCB6 inh CP1
NS(=O)(=O)c1ccc(NC(=O)CN2CCc3ccccc3C2)cc1 | -0.5 | -0.9 | 1.7 | i | 73.0* | 99.0
CCNc1ccc(Br)cc(C(=O)/C=C/c2ccc(Cl)cc2)c1=O | ? | -4.2 | 5.9 | i | 122.0 | .
O=C(Nc1ccccc1)N(CCCN1CCOCC1)Cc1ccccc1F | 0.2 | 0.2 | -15.3 | i | 78.0 | .
Cn1c(=NC(=O)C2=NNC(=O)CC2)sc2ccccc21 | 2.3 | . | 8.7 | i | 99.0 | .
CCCCc1ccc(S(=O)(=O)NC(=O)C2(C)CCN2C(=O)Cc2ccccc2)cc1 (stereo unspecified) | 0.7 | 6.2 | 21.1 | i | 100.0 | 97.0
COC(=O)C1C(=O)C2=C(CC1C)NC(C)=C(C(=O)OC(C)C)C2c1ccc(OC)c(O)c1 (stereo unspecified) | 2.5 | 1.7 | 12.3 | i | 73.0* | 101.0
O=c1oc2ccccc2cc1-c1nc2c(s1)CCc1ccccc1-2 | 3.3 | . | 1.6 | i | 131.0 | .
CC(C)Cn1c(N)c(C(=O)COC(=O)c2cnc(Cl)c(Cl)c2)c(=O)n(C)c1=O | 5.1 | . | -5.2 | i | 101.0 | .
COc1ccc(-c2n[nH]c(=S)n2-c2ccc(C)cc2C)cc1 | 0.4 | -7.8 | -3.3 | i | 97.0 | .
Fc1cccc(-c2cc3nc(-c4ccccc4)cc(N4CCC5(CC4)OCCO5)n3n2)c1 | 0.2 | -10.9 | -2.9 | i | 94.0 | .
C[C@@]12C(=O)Nc3ccc(Cl)cc3C(=O)N1[C@H]1c3cc(Br)ccc3OC[C@@H]1[C@@H]2c1ccccc1 | 16.8 | 3.4 | 1.7 | i | 95.0 | .
CCC(=O)Nc1ccc2c(c1)nc1n2CCSC1 | 1.4 | 1.5 | 3.1 | i | 70.0* | 99.0
O=C1N[C@@H](Cc2ccccc2)C(=O)N1CCN1CCOCC1 | 3.6 | 0.9 | 0.6 | i | 48.0* | 97.0
Cc1cc(C)n(-c2nc3ccccc3nc2N2CCC(C)CC2)n1 | -2.0 | 5.5 | -5.0 | i | 76.0 | .
O=C(CCCCCNc1nc(=S)[nH]c2ccccc12)N1CCN(c2ccccn2)CC1 | 5.9 | 6.2 | -20.8 | i | 74.0* | 100.0
Cc1cc(C(=O)NCCN2CCOCC2)c2ccccc2n1 | 0.0 | 4.6 | -2.4 | i | 74.0* | 103.0
COc1ccc2nc(SCC(=O)Nc3c(C)cccc3C)[nH]c2c1 | -1.6 | -0.2 | -11.0 | i | 74.0* | 98.0
Cc1cc(S(=O)(=O)NC2CCCCC2)ccc1OCC(=O)NCC1CCCO1 (stereo unspecified) | 1.1 | 5.2 | 0.0 | i | 73.0* | 99.0
CC(=O)[C@H]1CC[C@H]2[C@@H]3CCC4=CC(=O)CC[C@]4(C)[C@H]3CC[C@]12C | -5.3 | 7.6 | -1.5 | i | 101.0 | .
O=C(O)C1C2C=CC(C2)C1C(=O)Nc1cccc(F)c1 (stereo unspecified) | 2.2 | -1.6 | 0.4 | i | 58.0* | 101.0
CCOc1ccc2nc(SCC(=O)NCc3ccccc3OC)[nH]c2c1 | 1.3 | -8.3 | -8.6 | i | 72.0* | 103.0
CNC(=O)C[C@@H]1CC[C@H]2[C@@H](COc3ccc(NC(=O)Cc4cccs4)cc3C(=O)N2C)O1 | . | -2.3 | . | . | . | .
O=C(C[C@@H]1C=C[C@H](NC(=O)c2ccc3c(c2)OCO3)[C@H](CO)O1)NCc1ccc(Cl)cc1 | . | 1.4 | . | . | . | .
CCOC(=O)C1CCN(Cc2ccc(F)c(Br)c2)CC1 | -1.7 | 5.8 | 28.9 | i | 69.0* | 99.0
COc1ccccc1Oc1ncnc2c1oc1ccccc12 | 0.1 | . | 0.5 | i | 69.0* | 100.0
SMILES | N-glyco inh | RAD54 branch | Vif imaging | Myeloid diff MLP | ABCB6 inh MLPCN | ABCB6 inh CP1
Cc1cc(NS(=O)(=O)c2ccc(NC(=S)NC(=O)c3ccc(Cl)cc3Cl)cc2)no1 | 2.3 | -7.4 | -16.4 | i | 109.0 | .
O=C(C[C@H]1CC[C@H]2[C@@H](COC[C@H](O)CN2Cc2cccc(F)c2)O1)NCc1cccc(F)c1 | . | -0.8 | . | . | . | .
Cc1ccc2c(c1)[C@H]1[C@H](CO2)[C@H](c2ccccc2)[C@]2(C)C(=O)Nc3cc(F)c(F)cc3C(=O)N12 | 11.3 | -8.7 | -3.7 | i | 102.0 | .
COc1ccc(-n2nc(C)cc2N)cc1 | 2.0 | . | -1.8 | i | 93.0 | .
O=c1[nH]c(Nc2ccccc2)cc2ccccc12 | 4.7 | . | 0.8 | i | 103.0 | .
COC(=O)[C@@H]1C[C@@]2(O)[C@H](O)[C@H](O)[C@H](O)C[C@H]2N1Cc1ccc(C(F)(F)F)cc1 | 1.9 | -12.8 | -5.1 | i | 72.0* | 100.0
Cn1nc(-c2ccccc2)c(CO)c1Oc1ccc(F)cc1 | 0.7 | . | -8.7 | i | 69.0* | 104.0
Cc1ccc(S(=O)(=O)N2CCN(C(=O)CN3CCOCC3)C2C(C)C)cc1 (stereo unspecified) | -0.8 | -5.8 | 7.4 | i | 59.0* | 102.0
Cc1cccc(NC(=O)CN2CCN(C(=O)c3c(C)nn(Cc4ccccc4)c3C)CC2)c1C | 1.6 | 4.6 | 9.2 | i | 56.0* | 100.0
COCCNC(=S)N1CCN(c2cccc(C)c2C)CC1 | -2.2 | . | 3.3 | i | 99.0 | .
COc1ccc(CN(CCCN2CCOCC2)C(=O)Nc2ccccc2)cc1OC | 0.1 | 6.6 | -6.3 | i | 68.0* | 98.0
CCCNC(=O)Nc1ccc2c(c1)C(=O)N(C)C[C@@H](OC)[C@@H](C)CN(Cc1ccccn1)[C@H](C)CO2 | . | 2.2 | . | . | . | .
COc1ccc(-c2cc(C(=O)Nc3c(C)nn(Cc4ccccc4)c3C)no2)cc1 | -3.4 | -3.1 | 18.3 | i | 51.0* | 100.0
CCCS(=O)(=O)c1ncc(Cl)c(C(=O)Nc2ccc(S(=O)(=O)Nc3ncccn3)cc2)n1 | 0.2 | 1.8 | 1.8 | i | 103.0 | 104.0
CCCC(C(=O)NC1CCCC1)N(Cc1ccccc1)C(=O)c1snc(C(N)=O)c1N (stereo unspecified) | 2.0 | -2.6 | -6.7 | i | 67.0* | 103.0
CCOC(=O)C1=C(C)N=c2s/c(=C/c3ccc(OCC(=O)O)cc3)c(=O)n2C1c1cc(OC)c(OC)c(OC)c1 (stereo unspecified) | -0.9 | -5.5 | 15.2 | i | 101.0 | .
C[C@H](CO)N1C[C@H](C)[C@@H](CN(C)C(=O)C2CCCCC2)OCCCC[C@H](C)Oc2ccc(NC(=O)Nc3ccccc3)cc2C1=O | . | -4.9 | . | . | . | .
